# Reference: the supplement of paper PMC10849652
# Of roughly 8,800 targets only a part is listed; those with a hit were picked by preference. About 0.5% of all pairs of compound and target were hits. Unmarked numbers belong to inactive results.
# Legend:
# Test in all cases: log2 fold change, soluble protein after heating vs DMSO (PISA); higher = thermal stabilisation; K562 lysate, 10 uM; active = over 0.2 and 3.5 SD of the protein, either way, in both replicates (recomputed)
# vemurafenib = compound: CCCS(=O)(=O)Nc1ccc(F)c(C(=O)c2c[nH]c3ncc(-c4ccc(Cl)cc4)cc23)c1F [vemurafenib]
# Outline: (§1)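 Values give the log-two fold change in thermal stability against solvent controls, from duplicates. Crude K562 extract at 1 mg/mL protein, made by dounce homogenisation in PBS pH 7.4 with 1 mM MgCl2, was treated with 10 μM compound for 30 min. After 3 min heating across 48°C-58°C, aliquots were pooled, adjusted to 0.5% NP-40 at 4°C and centrifuged at 21,000xg for 90 min. The supernatant was measured by TMTpro 16plex LC-MS/MS with channel sums equalised.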
# [1] = compound: CCCS(=O)(=O)Nc1ccc(F)c(C(=O)c2c[nH]c3ncc(Cl)cc23)c1F
# Outline: as §1
# barasertib = compound: CCN(CCCOc1ccc2c(Nc3cc(CC(=O)Nc4cccc(F)c4)[nH]n3)ncnc2c1)CCOP(=O)(O)O [barasertib]
# Outline: as §1
# [2] = compound: CC[C@@H]1C(=O)N(C)c2cnc(Nc3ccc(C(=O)NC4CCN(C)CC4)cc3OC)nc2N1C1CCCC1
# Outline: as §1
# volasertib = compound: CC[C@@H]1C(=O)N(C)c2cnc(Nc3ccc(C(=O)N[C@H]4CC[C@H](N5CCN(CC6CC6)CC5)CC4)cc3OC)nc2N1C(C)C [volasertib]
# Outline: as §1
# [3] = compound: CCn1c(C(=O)N(C2CC2)C2CC2)cc2c3c(ncn3C)c(Nc3cc(C)n(C)n3)nc21
# Outline: as §1
# [4] = compound: CCn1cc(-c2ccnc3[nH]c(-c4cccc(CN(C)C)c4)cc23)c(-c2ccc(NC(=O)N(C)C)cc2)n1
# Outline: as §1
# [5] = compound: CN1CCC(CNc2ccc3ncc(-c4cccc(OC(F)(F)F)c4)n3n2)CC1
# Outline: as §1
# saracatinib = compound: CN1CCN(CCOc2cc(OC3CCOCC3)c3c(Nc4c(Cl)ccc5c4OCO5)ncnc3c2)CC1 [saracatinib]
# Outline: as §1
# sotrastaurin = compound: CN1CCN(c2nc(C3=C(c4c[nH]c5ccccc45)C(=O)NC3=O)c3ccccc3n2)CC1 [sotrastaurin]
# Outline: as §1
# Chain of UniProt O75334 (O75334 whole entry, looked up): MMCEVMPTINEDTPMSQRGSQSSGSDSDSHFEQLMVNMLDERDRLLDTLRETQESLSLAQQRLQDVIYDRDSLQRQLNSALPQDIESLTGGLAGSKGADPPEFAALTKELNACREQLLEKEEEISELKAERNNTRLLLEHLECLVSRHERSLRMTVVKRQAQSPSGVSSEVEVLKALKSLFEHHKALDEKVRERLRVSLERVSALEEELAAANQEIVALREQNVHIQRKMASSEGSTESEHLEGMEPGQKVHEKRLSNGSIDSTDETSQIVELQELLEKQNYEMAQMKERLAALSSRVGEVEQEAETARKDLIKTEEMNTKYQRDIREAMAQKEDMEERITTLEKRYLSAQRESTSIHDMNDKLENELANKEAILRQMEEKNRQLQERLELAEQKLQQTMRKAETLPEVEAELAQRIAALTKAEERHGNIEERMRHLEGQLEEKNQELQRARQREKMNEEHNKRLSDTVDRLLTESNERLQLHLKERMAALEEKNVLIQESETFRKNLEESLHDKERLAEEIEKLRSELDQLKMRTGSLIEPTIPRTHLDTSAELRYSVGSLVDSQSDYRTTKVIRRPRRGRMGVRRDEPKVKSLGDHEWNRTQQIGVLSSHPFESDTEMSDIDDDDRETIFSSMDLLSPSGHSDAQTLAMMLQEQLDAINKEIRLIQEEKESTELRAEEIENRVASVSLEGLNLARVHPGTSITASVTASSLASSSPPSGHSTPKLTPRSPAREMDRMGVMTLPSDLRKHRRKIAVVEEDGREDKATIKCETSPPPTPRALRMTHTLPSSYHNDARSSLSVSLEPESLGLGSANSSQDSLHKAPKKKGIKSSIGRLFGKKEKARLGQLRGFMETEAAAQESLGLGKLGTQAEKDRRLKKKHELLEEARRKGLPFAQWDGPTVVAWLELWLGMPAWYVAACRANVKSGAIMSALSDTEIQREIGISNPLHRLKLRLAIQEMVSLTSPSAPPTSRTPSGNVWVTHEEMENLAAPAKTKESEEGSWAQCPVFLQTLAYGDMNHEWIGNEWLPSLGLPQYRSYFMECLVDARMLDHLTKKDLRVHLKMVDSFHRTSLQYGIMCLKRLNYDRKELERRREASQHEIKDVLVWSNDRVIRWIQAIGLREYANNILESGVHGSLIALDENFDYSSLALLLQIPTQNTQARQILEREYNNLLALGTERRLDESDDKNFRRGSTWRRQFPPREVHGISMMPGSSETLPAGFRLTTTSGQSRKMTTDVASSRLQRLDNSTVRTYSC
# Chain of UniProt O60237 (O60237 whole entry, looked up): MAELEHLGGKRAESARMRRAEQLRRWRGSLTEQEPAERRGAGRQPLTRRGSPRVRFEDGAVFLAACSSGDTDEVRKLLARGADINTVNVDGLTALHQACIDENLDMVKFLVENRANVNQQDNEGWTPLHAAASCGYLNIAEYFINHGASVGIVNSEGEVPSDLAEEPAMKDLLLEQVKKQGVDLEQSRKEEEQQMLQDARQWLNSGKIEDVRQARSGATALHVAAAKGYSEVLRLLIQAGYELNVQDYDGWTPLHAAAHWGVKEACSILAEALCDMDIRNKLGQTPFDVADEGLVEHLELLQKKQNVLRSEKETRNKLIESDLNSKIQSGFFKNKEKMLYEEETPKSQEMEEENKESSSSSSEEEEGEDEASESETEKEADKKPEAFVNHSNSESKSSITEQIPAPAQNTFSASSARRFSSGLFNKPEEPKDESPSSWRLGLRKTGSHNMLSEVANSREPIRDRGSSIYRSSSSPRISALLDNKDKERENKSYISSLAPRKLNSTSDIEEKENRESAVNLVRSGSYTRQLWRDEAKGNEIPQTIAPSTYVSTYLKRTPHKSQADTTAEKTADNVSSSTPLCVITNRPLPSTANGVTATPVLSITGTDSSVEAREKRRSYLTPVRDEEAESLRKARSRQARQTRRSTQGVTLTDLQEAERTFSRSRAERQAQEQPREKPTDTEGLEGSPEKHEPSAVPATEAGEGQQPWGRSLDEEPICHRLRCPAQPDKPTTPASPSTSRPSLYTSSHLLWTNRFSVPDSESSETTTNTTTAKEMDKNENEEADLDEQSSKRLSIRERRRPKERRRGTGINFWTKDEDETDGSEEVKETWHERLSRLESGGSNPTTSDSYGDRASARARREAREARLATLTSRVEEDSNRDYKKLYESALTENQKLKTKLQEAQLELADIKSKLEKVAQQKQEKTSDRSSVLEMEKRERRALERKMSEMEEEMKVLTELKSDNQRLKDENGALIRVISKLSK
# Chain of UniProt P15735 (P15735 whole entry, looked up): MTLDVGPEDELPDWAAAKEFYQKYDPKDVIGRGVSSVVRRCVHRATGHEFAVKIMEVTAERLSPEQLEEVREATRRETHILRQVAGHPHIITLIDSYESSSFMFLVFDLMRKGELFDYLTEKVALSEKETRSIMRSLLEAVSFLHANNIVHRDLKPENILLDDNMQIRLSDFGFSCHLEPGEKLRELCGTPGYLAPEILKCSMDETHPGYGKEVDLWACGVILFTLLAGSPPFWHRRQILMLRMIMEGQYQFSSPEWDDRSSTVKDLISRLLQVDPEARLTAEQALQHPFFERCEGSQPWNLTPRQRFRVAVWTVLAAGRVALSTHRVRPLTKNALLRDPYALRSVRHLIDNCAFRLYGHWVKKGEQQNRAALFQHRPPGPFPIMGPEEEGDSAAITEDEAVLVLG
# Chain of UniProt P49642 (P49642 whole entry, looked up): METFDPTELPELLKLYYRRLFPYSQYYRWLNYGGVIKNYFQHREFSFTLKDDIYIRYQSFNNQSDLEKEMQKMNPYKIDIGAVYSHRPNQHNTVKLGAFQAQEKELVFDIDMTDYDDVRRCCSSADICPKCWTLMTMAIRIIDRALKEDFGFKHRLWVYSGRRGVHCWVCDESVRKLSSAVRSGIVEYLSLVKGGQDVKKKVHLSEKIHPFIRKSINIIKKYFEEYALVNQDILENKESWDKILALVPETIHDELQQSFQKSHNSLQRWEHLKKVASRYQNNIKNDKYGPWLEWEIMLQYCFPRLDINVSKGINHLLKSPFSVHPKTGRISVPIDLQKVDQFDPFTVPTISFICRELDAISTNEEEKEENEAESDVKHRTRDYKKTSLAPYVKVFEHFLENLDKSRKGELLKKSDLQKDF
# Chain of UniProt Q8TD55 (Q8TD55 whole entry, looked up): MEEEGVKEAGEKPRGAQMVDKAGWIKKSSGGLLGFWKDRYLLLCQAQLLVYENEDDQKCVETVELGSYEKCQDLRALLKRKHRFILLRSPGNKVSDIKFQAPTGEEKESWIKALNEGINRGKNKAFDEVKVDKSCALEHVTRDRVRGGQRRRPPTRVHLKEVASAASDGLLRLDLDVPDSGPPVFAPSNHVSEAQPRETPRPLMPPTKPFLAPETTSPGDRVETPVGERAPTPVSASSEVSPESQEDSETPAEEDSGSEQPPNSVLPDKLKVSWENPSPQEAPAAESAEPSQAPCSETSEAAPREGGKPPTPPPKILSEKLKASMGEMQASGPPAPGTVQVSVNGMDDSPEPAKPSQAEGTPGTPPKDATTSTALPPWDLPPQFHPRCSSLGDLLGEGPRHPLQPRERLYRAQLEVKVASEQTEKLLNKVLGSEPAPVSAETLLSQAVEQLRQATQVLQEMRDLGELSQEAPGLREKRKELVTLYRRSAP
# Chain of UniProt Q12972 (Q12972 whole entry, looked up): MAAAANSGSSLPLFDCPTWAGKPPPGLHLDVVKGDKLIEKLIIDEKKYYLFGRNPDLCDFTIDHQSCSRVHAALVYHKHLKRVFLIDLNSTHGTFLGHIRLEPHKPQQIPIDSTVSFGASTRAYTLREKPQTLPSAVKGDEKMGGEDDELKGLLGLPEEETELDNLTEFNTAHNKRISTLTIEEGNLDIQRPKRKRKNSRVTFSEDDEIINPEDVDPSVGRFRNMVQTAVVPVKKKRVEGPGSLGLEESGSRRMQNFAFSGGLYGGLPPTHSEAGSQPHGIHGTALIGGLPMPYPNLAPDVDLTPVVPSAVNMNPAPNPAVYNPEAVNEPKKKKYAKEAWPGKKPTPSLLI
# Chain of UniProt Q6EEV4 (Q6EEV4 whole entry, looked up): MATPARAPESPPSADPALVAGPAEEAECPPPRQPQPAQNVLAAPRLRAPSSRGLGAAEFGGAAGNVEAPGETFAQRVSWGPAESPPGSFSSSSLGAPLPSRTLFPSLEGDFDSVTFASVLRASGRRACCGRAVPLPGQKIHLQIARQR
# Chain of UniProt Q9UMR5 (Q9UMR5 whole entry, looked up): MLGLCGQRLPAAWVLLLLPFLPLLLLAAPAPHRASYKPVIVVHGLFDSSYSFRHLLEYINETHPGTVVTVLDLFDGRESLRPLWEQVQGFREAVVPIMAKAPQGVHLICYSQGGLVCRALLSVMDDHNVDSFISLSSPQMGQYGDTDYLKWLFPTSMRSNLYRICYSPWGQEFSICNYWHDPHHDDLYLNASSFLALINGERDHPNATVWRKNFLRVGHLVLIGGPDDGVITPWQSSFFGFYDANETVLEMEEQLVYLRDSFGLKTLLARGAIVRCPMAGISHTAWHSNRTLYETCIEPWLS
# Chain of UniProt Q9Y5K3 (Q9Y5K3 whole entry, looked up): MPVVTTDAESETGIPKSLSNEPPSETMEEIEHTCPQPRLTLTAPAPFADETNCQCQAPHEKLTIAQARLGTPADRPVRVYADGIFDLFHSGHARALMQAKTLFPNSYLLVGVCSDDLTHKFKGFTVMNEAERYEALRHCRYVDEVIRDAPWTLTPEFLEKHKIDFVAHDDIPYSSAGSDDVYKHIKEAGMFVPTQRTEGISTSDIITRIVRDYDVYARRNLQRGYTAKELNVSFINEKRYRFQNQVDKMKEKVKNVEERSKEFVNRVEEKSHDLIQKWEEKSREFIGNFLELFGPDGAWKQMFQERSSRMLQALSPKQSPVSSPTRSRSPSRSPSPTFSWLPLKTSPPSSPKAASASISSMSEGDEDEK
# Chain of UniProt Q13442 (Q13442 whole entry, looked up): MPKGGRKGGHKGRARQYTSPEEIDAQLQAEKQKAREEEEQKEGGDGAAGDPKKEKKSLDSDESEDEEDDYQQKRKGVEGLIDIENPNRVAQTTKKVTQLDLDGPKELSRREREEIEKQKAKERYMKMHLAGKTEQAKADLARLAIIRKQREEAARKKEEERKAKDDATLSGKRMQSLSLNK
Target,log2 fold change (vemurafenib),log2 fold change [1],log2 fold change (barasertib),log2 fold change [2],log2 fold change (volasertib),log2 fold change [3],log2 fold change [4],log2 fold change [5],log2 fold change (saracatinib),log2 fold change (sotrastaurin)
PLEKHO2 (UniProt Q8TD55),0.034,0.247,0.161,0.068,0.151,0.126,0.136,0.016,0.278,-0.054
PPFIA2 (UniProt O75334),0.062,-0.018,0.054,0.01,0.02,-0.127,-0.255,0.146,-0.016,-0.05
PDCD6IP (UniProt Q8WUM4),-0.003,0.015,0.083,-0.061,0.006,0.013,-0.073,-0.035,-0.068,-0.139
PPOX (UniProt P50336),0.058,0.02,-0.093,-0.036,-0.007,-0.096,-0.075,-0.018,-0.044,-0.021
PELO (UniProt Q9BRX2),0,0.021,0.037,-0.115,-0.066,-0.014,0.404 (active),-0.183,-0.001,-0.018
PDAP1 (UniProt Q13442),-0.026,-0.01,-0.064,0.069,0.04,-0.043,-0.267 (active),0.159,-0.002,-0.02
PRIM1 (UniProt P49642),-0.036,0.022,0.031,-0.089,-0.069,0.062,-0.008,-0.029,-0.002,0.007
PDS5A (UniProt Q29RF7),0.023,0.031,0.064,-0.057,-0.029,0.054,-0.12,-0.019,0.007,0.026
PRKCD (UniProt Q05655),-0.006,-0.118,0.057,0.008,-0.041,-0.014,0.012,0.021,-0.005,0.058
PPP1R8 (UniProt Q12972),0.049,-0.011,-0.032,0.08,-0.007,-0.031,-0.28 (active),0.176,-0.038,0.015
PRKACA (UniProt P17612),-0.036,-0.016,0.006,0.095,-0.043,-0.081,-0.418,0.351,-0.075,0.216
PHF14 (UniProt O94880),0.079,-0.127,-0.046,0.341,0.004,-0.02,–,–,-0.047,–
POLD1 (UniProt P28340),0.01,0.053,-0.011,-0.021,-0.005,0.035,0.028,-0.043,0.01,0.015
PCYT1B (UniProt Q9Y5K3),0.013,0.011,0.012,0.046,0.017,0.008,-0.094,0.063,0.012,-0.002
POLR3E (UniProt Q9NVU0),0.011,0.02,0.003,0.018,-0.004,-0.012,0.035,0.012,0.017,0.048
PICALM (UniProt Q13492),-0.004,-0.004,0.037,0.04,0.014,0.004,0.098,-0.021,0.009,-0.061

Target,log2 fold change (vemurafenib),log2 fold change [1],log2 fold change (barasertib),log2 fold change [2],log2 fold change (volasertib),log2 fold change [3],log2 fold change [4],log2 fold change [5],log2 fold change (saracatinib),log2 fold change (sotrastaurin)
PYCR2 (UniProt Q96C36),0.004,-0.005,0.006,0.036,0.016,-0.001,0.099,0.012,-0.012,-0.014
PPP2R5C isoform 4 (UniProt Q13362),0.029,0.02,-0.001,0.018,-0.002,0.022,-0.02,-0.038,0.017,-0.036
PPT2 isoform 3 (UniProt Q9UMR5),0.007,0.012,0.028,0.01,-0.023,-0.026,0.007,0.018,-0.011,0.003
PTGS1 isoform 6 (UniProt P23219),0.058,0.076,0.039,0.005,-0.022,-0.012,-0.279 (active),0.134,-0.033,0.065
PPP1R12B isoform 6 (UniProt O60237),0.08,0.036,-0.046,0.133,-0.029,-0.209,–,–,-0.047,-0.057
PFKP (UniProt Q01813),-0.047,-0.056,0.018,-0.005,0.015,-0.007,0.052,-0.033,0.008,-0.025
PHLDB1 (UniProt Q86UU1),-0.071,0.162,0.01,0.033,-0.044,0.001,0.095,-0.014,0.005,-0.049
PHKG2 (UniProt P15735),-0.074,-0.055,0.126,0.074,0.073,-0.007,-0.103,0.045,0.062,-0.054
PIK3CB (UniProt P42338),-0.079,0.001,0.011,0.314,-0.025,-0.07,-0.02,0.427,-0.03,0.158
PUF60 isoform 2 (UniProt Q9UHX1),-0.126,0.101,-0.057,0.047,0.021,-0.062,1.25 (active),-0.115,–,-0.043
PRMT8 (UniProt Q9NR22),0.059,0.021,0.007,-0.009,-0.009,-0.005,-0.285 (active),0.179,-0.018,0.007
PRKAR2A (UniProt P13861),-0.01,0.033,0.055,0.011,-0.013,0.009,0.065,-0.26 (active),-0.012,-0.154
PREP (UniProt H0Y5Y0),–,0.019,–,–,0.079,–,0.678,-0.144,–,–
POLR2M (UniProt Q6EEV4),0.117,-0.043,0.176,0.032,-0.074,–,0.154,-0.077,0.016,-0.072
PDE4DIP (UniProt E9PS60),-0.014,–,–,0.017,–,–,-0.942 (active),0.153,0.067,0.137
